# Only some compounds are listed: those with a hit (about 11% of all), similar ones and a draw of the others.
# HP1b binding inh – inhibitors of HP1-beta chromodomain binding to methylated histone tails. AID 540317. hit rate 0.56% among 390,000. Potency, µM (series often up to 114 µM), usual class: inhibitors. AlphaScreen HP1-beta / biotin-H3K9me3 peptide binding; also: nearly all actives have a fitted effect of over 70% in size
# Target sequence (P83916 whole entry, looked up): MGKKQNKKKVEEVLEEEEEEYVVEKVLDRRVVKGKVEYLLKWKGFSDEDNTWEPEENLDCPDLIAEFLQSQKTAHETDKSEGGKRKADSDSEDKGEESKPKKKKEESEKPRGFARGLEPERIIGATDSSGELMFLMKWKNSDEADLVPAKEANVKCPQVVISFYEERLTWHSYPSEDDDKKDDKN
#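 Compound inhibition of the preformed complex between 50 nM HP1-beta and 50 nM biotinylated H3K9me3 peptide was read by AlphaScreen. Buffer was PBS pH 7.4 with 0.01% Tween-20. Incubations ran 30 min at room temperature, with 10 ug/mL donor/acceptor beads.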
# PLK1 PBD inh – blocks phosphopeptide binding to human PLK1 polo-box domain; P53350; hit rate 2.8% among 360,000; Potency, µM, hits mostly inhibitors; Plk1 PBD binding of FITC phosphopeptide, fluorescence polarization; also: series mostly up to about 57 µM; nearly all actives have a fitted effect of over 65% in size
# G9a block – inhibitors of human histone lysine methyltransferase G9a; G9a H3K9 monomethylation, AlphaScreen, 2 h; AID 504332; Potency, µM (doses to about 102 µM), most hits filed as inhibitors; hit rate 8.8% among 350,000; also: nearly all actives have a fitted effect of over 75% in size
#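 Readings reflect AlphaScreen signal from monomethyl-H3K9 antibody detection. HMT at 20 nM; substrate b-H3K9 500 nM; cofactor SAM 20 uM; 2 h RT reaction; compounds tested as titrations in qHTS with 15 min preincubation.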
# VDR inhibitor – vitamin D3 receptor (human) inhibition; VDR-SRC2-3 peptide fluorescence polarization, 2 h; Potency, µM, actives largely listed as inhibitors; hit rate 0.93% among 400,000
# Target sequence (P11473 whole entry, looked up): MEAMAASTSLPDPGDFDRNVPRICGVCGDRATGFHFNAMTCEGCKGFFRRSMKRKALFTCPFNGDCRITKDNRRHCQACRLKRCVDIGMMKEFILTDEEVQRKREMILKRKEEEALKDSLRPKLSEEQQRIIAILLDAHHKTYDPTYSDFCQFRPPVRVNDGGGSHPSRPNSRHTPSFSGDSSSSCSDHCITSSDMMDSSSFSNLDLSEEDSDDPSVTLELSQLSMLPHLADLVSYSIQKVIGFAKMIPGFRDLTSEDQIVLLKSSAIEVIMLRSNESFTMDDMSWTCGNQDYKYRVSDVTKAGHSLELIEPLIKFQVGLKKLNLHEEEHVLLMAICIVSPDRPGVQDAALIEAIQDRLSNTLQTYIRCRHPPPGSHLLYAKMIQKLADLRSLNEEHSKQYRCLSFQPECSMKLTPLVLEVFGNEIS
#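 FP read-out; VDR + SRC2-3 coactivator peptide; 23 nl compound by pintool; 2 h RT incubation; reagents held at 4 deg C, protected from light.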
# BAZ2B block – BAZ2B (human) inhibition | Q9UIF8 | AlphaScreen BAZ2B-H3K14Ac peptide displacement | Potency, µM (doses to about 114 µM), actives largely listed as inhibitors | hit rate 4.4% among 360,000 | AID 504333; also: nearly all actives have a fitted effect of over 60% in size
#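 AlphaScreen displacement of biotin-H3(5-23)K14Ac peptide (50 nM final) from BAZ2B (50 nM final) in PBS pH 7.4, 0.01% Tween-20; complex preformed 30 min RT, then compounds (top 110 uM) 30 min RT, beads 20 min dark.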
# JMJD2A Tudor inh – blocks the human JMJD2A Tudor domain; O75164; AlphaScreen JMJD2A-Tudor / H3K4me3 peptide binding; Potency, µM (top dose mostly 114 µM), actives largely listed as inhibitors; hit rate 4.4% among 390,000; also: nearly all actives have a fitted effect of over 50% in size
# Numbers stand for hits; - = inactive; ? = inconclusive; . = no result given; [ ] = another dose, or the depositor's remark. Calls follow the shape of the dose curve; as a rule, active = well fitted curve in the direction sought with a large enough effect; inconclusive = small, poorly fitted or top-dose-only effect, or another doubt; inactive = no such curve, though single readings can be large; an effect the other way counts as inactive or inconclusive.
SMILES,HP1b binding inh,PLK1 PBD inh,G9a block,VDR inhibitor,BAZ2B block,JMJD2A Tudor inh
CCCOc1ccc(NC(=O)CC2C(=O)N(c3cccc(OC)c3)C(=O)N2Cc2cccs2)cc1 (stereo not drawn),-,.,?,-,-,-
Cc1cc(C)c(NC(=O)Cn2c(=O)oc3cc(S(=O)(=O)N4CCCCCC4)ccc32)c(C)c1,-,.,-,-,-,-
Cc1c(NC(=O)C(C)OC(=O)c2c3c(nc4ccccc24)CCC3)c(=O)n(-c2ccccc2)n1C (stereo not drawn),-,-,50µM,-,50µM,?
Cc1cc(NC(=O)CN2C(=O)[C@@H]3[C@H](C2=O)[C@@H]2C[C@H]3C(Br)C2Br)no1 (stereo partly drawn),-,-,-,-,-,-
CC(Nc1nc(-c2cccc(Br)c2)cs1)c1nc2cc(Cl)c(N3CCCCC3)cc2n1CCOCCO (stereo not drawn),-,-,-,-,-,?
c1ccc2oc(-c3csc(NCC4CCCO4)n3)cc2c1 (stereo not drawn),?,-,39.8µM,79.4µM,?,?
COc1ccc(NC(=O)CN(c2cc(C)cc(C)c2)S(=O)(=O)c2c(C)n[nH]c2C)cc1,-,30µM,-,89µM,-,50µM
Cc1cc(C)c(N=C2C(=O)Nc3ccccc32)c(C)c1,-,-,-,-,?,?
COc1cc(OC)c2c(C)cc(=O)oc2c1C(CCN1CCOCC1)c1ccc(N(C)C)cc1 (stereo not drawn),?,-,-[12.7 µM],-,39.8µM,50.1µM
Clc1ccc(N=NN2CCOCC2)cc1,-,-,50µM,-,-,-
COc1ccc(-c2nn(C)c3sc(C(=O)N4CCN(c5cc(Cl)ccc5C)CC4)cc23)cc1OC,-,.,?,-,.,-
CCc1ccc(NC(=O)CN(CC(=O)Nc2ccc(CC)cc2)CC(C)O)cc1 (stereo not drawn),-,27µM,-[2.33 µM],-,-,?
COc1ccc(NC(=O)NCc2ccco2)c(OC)c1,-,12µM,?,?,-,-
Cc1cc2c(cc1S(=O)(=O)N1CCC(C)CC1)OCC(=O)N2,-,.,?,-,?,-
O=C(COc1ccc2ccccc2c1)N/N=C/C1CC=CCC1 (stereo not drawn),-,-,-,-,-,-
Cc1cccc(N2CCN(C(=O)Cn3cccc3)CC2)c1C,-,-,50.1µM,-,?,?
O=C(CC1C(=O)Nc2ccccc2N1CC(=O)N1CCCC1)Nc1ccc(Br)cc1 (stereo not drawn),-,-,0.28µM,-,-,-
CCOc1ccccc1NC(=O)C1=C(C)Nc2ncnn2C1c1cccs1 (stereo not drawn),-,.,-,-,-,-
CC(C)OC(=O)CC(=O)CSc1nc2c(cc1C#N)CCC2,-,-,45µM,-,-,-
O=C(NC1(C(F)(F)F)N=C2SCCN2C1=O)c1cccnc1 (stereo not drawn),-,-,-,-,-,-
Cc1ccc(S(=O)(=O)CCC(=O)OCC(=O)NCc2ccc(F)cc2)cc1,.,-,.,.,.,.
Cc1cccc(NS(=O)(=O)c2ccc(C)c(C(=O)N(C)C3CCN(C)CC3)c2)c1,-,-,?,-,-,-
COc1ccccc1-n1c(Cc2cccs2)n[nH]c1=S,-,-,3.55µM,-,-,-
CCOC(=O)CSc1nc2sc(C)c(C)c2c(=O)[nH]1,-,-,-[12.7 µM],-,-,-
COc1ccc(/C=C2\SC(=S)N(CCCC(=O)N3CCOCC3)C2=O)cc1,-,-,.,-,.,50µM
SMILES,HP1b binding inh,PLK1 PBD inh,G9a block,VDR inhibitor,BAZ2B block,JMJD2A Tudor inh
CC(=O)Nc1ccc2nc(-c3ccncc3)[nH]c2c1,-,-,-,-,?,-
COc1ccccc1CCNC(=O)Cc1ccc(NC(=O)N2CCSc3ncccc32)cc1,-,.,?,-,-,-
COc1ccc(-c2cc3c(nn2)-c2ccccc2C3=O)cc1,-,23.8µM,-,79.4µM,-,22.4µM
CCOc1ccccc1Nc1nc(N)nc(CN(C)C2CCCCC2)n1,-,-,-,?,18µM,50µM
Nc1nnc(SCC(=O)N2CCN(Cc3ccccc3)CC2)s1,-,-,45µM,-,-,-
CCOC(=O)c1c(CC(C)C)csc1N,-,?,40µM,-,?,-
COCCCNC(=O)C(Cc1ccccc1)NS(=O)(=O)c1ccc2c(c1)c(=O)n(C)c(=O)n2C (stereo not drawn),-,-,-[12.7 µM],-,-,-
O=C(NCC1CCN(C(=O)c2cccc([N+](=O)[O-])c2)CC1)c1cccc([N+](=O)[O-])c1,-,-,-,-,-,-
CCOC(=O)Cc1csc(N/N=C/c2ccccc2)n1,-,-,-,-,-,-
CCc1ccc(CNc2ccc(N3CCN(C(C)=O)CC3)cc2)cc1,-,-,?,-,39.8µM,?
CC(C)c1ccc(NC2CCCN(C(=O)c3cccc(N4CCNC4=O)c3)C2)cc1 (stereo not drawn),-,-,.,-,?,-
COc1cccc(CNC(=O)N2CCc3c(sc4c3CCCC4)C2c2ccc(F)cc2)c1 (stereo not drawn),-,.,-,-,-,-
COC(=O)C1=C(C)N(Cc2ccco2)C(=O)N[C@@H]1c1cccc(C(F)(F)F)c1,.,.,89.1µM,-,?,.
Cc1cc(C)c(C#N)c(SCc2ccccc2[N+](=O)[O-])n1,-,?,10µM,-,-,-
O=C(Cn1cc2c(n1)CCCC2)Nc1ccccc1Cl,-,24µM,-,-,-,-
CCCCNC(=S)NCc1ccc2[nH]c3c(c2c1)CCCC3,?,-,?,-,.,40µM
O=c1cc2c(n[nH]1)-c1ccccc1CC2,-,-,-,-,-,-
O=C(Nc1ccccc1Cl)N1CCN(c2ccc3nnc(-c4ccccc4)n3n2)CC1,-,-,50µM,-,-,-
C=CCOc1c(CNc2ccc(C(=O)O)cc2)cccc1OC,-,-,-,-,-,-
CCN(CC)Cc1cc(NC2=NS(=O)(=O)c3ccccc32)ccc1OC(=O)C(C)C,-,-,?,-,-,-
CCN1CCN(c2cc(C)c3cc(NC(=S)N4CCCCC4)ccc3n2)CC1,-,-,45µM,-,-,-
CC(=O)Nc1ccc(S(=O)(=O)NC(CSc2ccc(C(=O)O)cc2[N+](=O)[O-])C(=O)O)cc1 (stereo not drawn),-,-,50µM,-,?,-
COc1ccc(CCN(C(=O)/C=C/C(=O)O)C2CC(=O)N(c3ccccc3)C2=O)cc1 (stereo not drawn),-,-,-,-,-,-
Cc1nc([N+](=O)[O-])c(Sc2nc3ccc([N+](=O)[O-])cc3[nH]2)n1Cc1ccccc1,-,-,?,-,-,-
CCOC(=O)CSc1nc2c(sc3ccccc32)c(=O)n1Cc1ccc(OC)cc1,-,.,-,-,-,-
CCN(CC)S(=O)(=O)c1ccc(C(=O)NC2CC(=O)N(c3ccc(OC)c(OC)c3)C2)cc1 (stereo not drawn),-,.,-,-,-,-
CCC(C(N)=O)N1C(=O)C2C3CCC(C3)C2C1=O (stereo not drawn),.,-,.,.,.,.
COc1ccc(N2CCN(C(=O)CCCNC(=O)Cn3cnc4sc(C)c(C)c4c3=O)CC2)cc1,-,-,50.1µM,-,-,-
O=C(Cc1ccccc1)Nc1ccc(N2CCOCC2)cc1,-,-,-,-,-,-
CCn1cc(C(=O)OCC(=O)N(C)Cc2ccccc2)c(=O)c2ccc(C)nc21,-,-,-,-,.,-

# Bioassay records from PubChem.
